HIV Env fusion – inhibitors of HIV-1 Env-driven cell-cell fusion, primary screen, HeLa-JRFL effector, CEM21 target cells, luciferase; inhibition, % at 12.3 µM; 360,000 tested, 1.1% active;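 active means mean replicate inhibition score of at least 50 and every replicate individually at or above 50; inconclusive means only one of the two criteria met; inactive means mean below 50 and not all replicates reaching 50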;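 further: 0% = plate neutral controls and 100% = maraviroc near 300 nM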
EWS-Fli block – EWS/Fli-driven NR0B1 reporter inhibitors, primary screen, A673 cells, NR0B1 luciferase, luminescence, MLPCN library; AID 651661, 2012; inhibition, % at 12.6 µM; viability-normalised; 350,000 tested, 0.67% active;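 active means mean inhibition of at least 50% after viability correction, with every replicate also passing that limit; inconclusive means mean reaches 50% but only one of two replicates passes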;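 further: firefly luciferase signal divided by Alamar Blue viability fluorescence both relative to DMSO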
FXN GAA850 act – FXN promoter activators, primary screen, cell-based, luciferase luminescence, HEK293 lucGAA850 | HEK293 lucGAA850 FXN promoter luciferase reporter, 24 h; percent of 10 µM SAHA response | 360,000 tested, 0.56% active | activation, % at 6 µM;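 active means activation above the average of all compounds screened plus 3 SD, cutoff fixed separately per campaign, cut at about 7.5% in these data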;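 further: 0% = DMSO wells and 100% = 10 µM SAHA wells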
PAX8 reporter – inhibitors of PAX8-driven TPO luciferase reporter, primary screen, RMG-I cells, single concentration | SteadyGlo, 24 h | inhibition, % at 12.6 µM | 360,000 tested, 1.2% active | AID 652154, 2013;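 active means mean replicate inhibition at least 60% with every replicate also reaching 60%; inconclusive means only one of the two criteria is met; inactive means mean below 60% and not all replicates reaching 60%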;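 further: luciferase light reporting Pax8 driven TPO promoter activity; plate controls were median of neutral control wells for no effect and mitoxantrone controls for full effect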
CFTR F508del cor – F508del CFTR correction, initial screen, CFBE line, single point; CFBE cells, YFP halide quenching; stimulated with forskolin plus potentiator P3; % fluorescence drop versus neutral controls; activity (quench increase), % at 7.58 µM; 350,000 tested, 0.36% active; AID 720511, 2013;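 active means mean added fluorescence quench of at least 8% versus neutral control, with both replicates also reaching 8%; inconclusive means only one of the mean or replicate conditions met; inactive means mean below 8% and not both replicates reaching 8%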;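 further: cells transiently co-express mutant CFTR-F508del with the halide-sensitive YFP; corrector assay measuring rescue of mutant channel to the surface after 24 h compound exposure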
* = called active by the depositor; ! = not active in a repeat; [ ] = dose if it differs, or a comment. Shown are actives, neighbours in structure and some others; about 2.5% of the full set was active somewhere.

Screening C[C@@H]1CN([C@H](C)CO)C(=O)Cc2cc(NC(=O)CCN3CCOCC3)ccc2O[C@@H]1CN(C)Cc1ccc(C(=O)Nc2ccccc2N)cc1 returned PAX8 reporter 4 and CFTR F508del cor -4.
Screening Cc1cccc(C)c1OCC(O)Cn1c2ccccc2c2ccccc21 (centres undefined) returned HIV Env fusion 57* and FXN GAA850 act -2.
Screening CCCNC(=O)N1[C@H](C#N)[C@H](c2ccc(-c3cccc(OC)c3)cc2)[C@@H]1CO returned HIV Env fusion 58*[16.7 µM], EWS-Fli block 17, PAX8 reporter 18 and CFTR F508del cor -1.
For C[C@H](CO)N1C[C@H](C)[C@H](CN(C)S(=O)(=O)c2cccc(F)c2)Oc2cc(C#CCN(C)C)ccc2S1(=O)=O the results were HIV Env fusion -13[16.7 µM], EWS-Fli block 12, PAX8 reporter 4 and CFTR F508del cor 3.
For O=C(C[C@H]1C=C[C@H](NC(=O)Nc2ccc(C(F)(F)F)cc2)[C@H](CO)O1)NCCN1CCCC1 the results were HIV Env fusion -22[16.7 µM], EWS-Fli block -28, PAX8 reporter -18 and CFTR F508del cor -3.
For CCN(C(=O)COC(=O)c1cc(-c2ccccc2)nc2c1c(C)nn2-c1ccc(C)cc1)C1CCS(=O)(=O)C1 (centres undefined) the results were HIV Env fusion 5, EWS-Fli block 12, FXN GAA850 act 3, PAX8 reporter 22 and CFTR F508del cor 8.2*.
For CC(=O)Nc1ccc(NC(=O)c2nc(S(=O)(=O)Cc3cccc(C)c3)ncc2Cl)cc1 the results were HIV Env fusion -22, EWS-Fli block 61*, FXN GAA850 act -11, PAX8 reporter 91* and CFTR F508del cor 7.
`Cc1ccc(S(=O)(=O)Nc2ccc3c(c2)CC(=O)N([C@@H](C)CO)C[C@H](C)[C@H](CN(C)S(=O)(=O)c2ccc(Cl)cc2)O3)cc1` gave HIV Env fusion 5[16.7 µM], EWS-Fli block 4, PAX8 reporter 10 and CFTR F508del cor 1.
For Clc1ccc(-c2nc3c4ccccc4ccn3c2Cc2ccsc2)cc1 the results were HIV Env fusion 65*, EWS-Fli block -3, PAX8 reporter 16 and CFTR F508del cor 1.
For O=C(CN1C(=O)c2ccccc2S1(=O)=O)c1ccc2c(c1)OCCO2 the results were HIV Env fusion 84*, EWS-Fli block 86*, FXN GAA850 act -13, PAX8 reporter 105* and CFTR F508del cor -1.
`O=C(C[C@H]1CC[C@H]2[C@@H](COC[C@H](O)CN2CCC(F)(F)F)O1)NCc1ccc(Oc2ccccc2)cc1` gave HIV Env fusion 56*[16.7 µM], EWS-Fli block 14, PAX8 reporter 24 and CFTR F508del cor -3.
For CCOC(=O)N1CCC2(CC1)CC(=O)c1c(ccc3oc(C(=O)O)c(C)c13)O2 the results were FXN GAA850 act -1.
`C[C@H](O)C#Cc1cnc2c(c1)C(=O)N([C@H](C)CO)C[C@@H](C)[C@@H](CN(C)C(=O)CN1CCOCC1)O2` gave HIV Env fusion 2[16.7 µM], EWS-Fli block -15, PAX8 reporter -13 and CFTR F508del cor 0.
For COc1cccc(CNC(=O)[C@H]2[C@H](CO)[C@H]3Cn4c(cccc4=O)[C@@H]2N3C(=O)C2CCCC2)c1 the results were EWS-Fli block 2, PAX8 reporter -39 and CFTR F508del cor -2.
For NS(=O)(=O)c1ccc(CCN2C(=O)/C(=C\c3ccc(Cl)cc3)SC2=S)cc1 the results were HIV Env fusion 37, FXN GAA850 act 1 and PAX8 reporter 112*.
For O=C(C1CC1)N1CCCCN2[C@H](C1)[C@H](c1ccc(-c3ccncc3)cc1)[C@@H]2CO the results were EWS-Fli block -8, PAX8 reporter 0 and CFTR F508del cor -2.
`C[C@H]1CCCCO[C@H](CN(C)C(=O)Nc2ccc(C(F)(F)F)cc2)[C@@H](C)CN([C@@H](C)CO)C(=O)c2cc(NC(=O)Nc3ccc4c(c3)OCO4)ccc2O1` gave HIV Env fusion 72*[16.7 µM], EWS-Fli block -1, PAX8 reporter 35 and CFTR F508del cor 5.
`Oc1c(C(c2ccccn2)N2CCCCC2)cc(Cl)c2cccnc12` (centres undefined) gave HIV Env fusion -17, EWS-Fli block 37, FXN GAA850 act -1, PAX8 reporter 77* and CFTR F508del cor -2.
Screening CCc1ccc([C@H]2[C@@H]3C(=O)C[C@@H]4C(=O)N(Cc5ccccc5)C(=O)[C@@H]4[C@@H]3CN2S(=O)(=O)c2ccc(C)cc2)cc1 returned HIV Env fusion 71*, EWS-Fli block 1, PAX8 reporter -15 and CFTR F508del cor -3.
For Cc1ccc(-n2c(=O)c3ccc(C(=O)NCc4ccco4)cc3n(Cc3ccccc3C#N)c2=O)cc1 the results were HIV Env fusion -4, EWS-Fli block 6, FXN GAA850 act 1 and PAX8 reporter 76*.
Screening CC1(C)CC(=O)C=C(NCc2ccc(Cl)c(Cl)c2)C1 returned HIV Env fusion 60* and FXN GAA850 act 2.
For Cc1noc(C)c1NC(=O)Nc1cccc2c1O[C@H](CN(C)C(=O)Nc1c(C)noc1C)[C@H](C)CN([C@H](C)CO)C2=O the results were HIV Env fusion -3[16.7 µM], EWS-Fli block -17, PAX8 reporter -6 and CFTR F508del cor -1.
Screening COc1ccc(C2c3cc4c(cc3OC(N3CCOCC3)C2C)OCO4)c(OC)c1 (centres undefined) returned HIV Env fusion 11, EWS-Fli block 60*, FXN GAA850 act -6, PAX8 reporter 37 and CFTR F508del cor 2.
C[C@H]1CN([C@@H](C)CO)C(=O)c2cccc(NC(=O)C3CC3)c2O[C@@H]1CN(C)Cc1ccc(Oc2ccccc2)cc1 was read as HIV Env fusion -10[16.7 µM], EWS-Fli block 16 and CFTR F508del cor 0.
Screening COc1cc(C=C(C(C)=O)C(C)=O)ccc1O returned HIV Env fusion -18, FXN GAA850 act 1 and PAX8 reporter 4.
Screening Nc1ccc(-c2c3ccc(=O)cc-3oc3cc(O)ccc23)cc1C(=O)O returned HIV Env fusion -19, EWS-Fli block -27, FXN GAA850 act 1, PAX8 reporter -1 and CFTR F508del cor 8.8*.
`CCc1ccc(C2CC3C(CN2S(=O)(=O)c2ccc(C)cc2)[C@@H](O)C[C@@H](c2ccc(CC)cc2)N3S(=O)(=O)c2ccc(C)cc2)cc1` (some centres undefined) gave HIV Env fusion 61*, EWS-Fli block 8, PAX8 reporter 26 and CFTR F508del cor -2.
For O=C(Nc1ccc(Cl)cc1)OCCn1nnnc1C(c1ccccc1Cl)N1CCOCC1 (centres undefined) the results were HIV Env fusion 113*, FXN GAA850 act -2 and PAX8 reporter 8.
C[C@@H]1CCCCO[C@@H](CN(C)Cc2ccc(Cl)c(Cl)c2)[C@H](C)CN([C@@H](C)CO)C(=O)c2cc(NS(=O)(=O)c3ccc(Cl)cc3)ccc2O1 was read as HIV Env fusion -25[16.7 µM], EWS-Fli block 9, PAX8 reporter 104* and CFTR F508del cor 0.
